Results from PubChem BioAssay.
The source made the active and inactive calls. Unless noted, no rule for the calls is given here.

Key:
[1] = resazurin metabolic signal in HepG2 cells – cell-based, resazurin fluorescence, 24 h, PK04 Diversity Set, profiling panel (AID 1172); settings: HepG2 viability, higher = more signal
[2] = budding yeast growth changes without added modifier – OD600, strain BY4716, 24 h, basal condition, primary screen (AID 1173); settings: S. cerevisiae BY4716 growth, OD600, 24 h; higher = more signal, called active from +8 up or from −8 down
[3] = viability profiling in MM1S myeloma cells – cell-based, resazurin fluorescence, basal, 24 h, PK04 Diversity Set, profiling panel (AID 1174); settings: higher = more signal, called active from +8 up or from −8 down;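 also: MM1S multiple myeloma cell line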
[4] = target: Dihydroorotate dehydrogenase (quinone), mitochondrial (Plasmodium falciparum (isolate 3D7)) (UniProt Q08210); test: inhibition of P. falciparum DHODH – biochemical, C-terminal His tag, absorbance 600 nm, primary screen (AID 1175); settings: PfDHODH enzyme, DCIP absorbance 600 nm; higher = more signal, called active from +8 up or from −8 down;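 also: recombinant parasite enzyme with a five histidine tag at its C terminus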
[5] = inhibition of PAO1 biofilm formation – strain PAO1, LB-PBS medium, absorbance 600 nm, primary screen (AID 1176); settings: P. aeruginosa PAO1 growth/biofilm, A600, 12 h; higher = more signal
[6] = growth modulation of vineyard yeast isolate – strain RM11-1a, OD600, basal, 24 h, primary screen (AID 1177);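 also: cultures grown under basal conditions with no added stressor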; settings: S. cerevisiae RM11-1a growth, OD600, 24 h; higher = more signal, called active from +8 up or from −8 down
[7] = growth of efflux-deficient E. coli DRC39 – strain DRC39, OD650, 24 h, E. coli filamentation inducers, primary screen (AID 1178);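 also: growth measured as culture turbidity by optical density at 650 nm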; settings: E. coli DRC39 acrAB, higher = more signal, called active from +8 up or from −8 down
[8] = growth of efflux-deficient E. coli DRC39 – strain DRC39, OD650, 48 h, E. coli filamentation inducers, primary screen (AID 1179);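 also: screen aims at cell division blockers that make cells filament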; settings: E. coli DRC39 delta-acrAB growth, higher = more signal, called active from +8 up or from −8 down
[9] = viability profiling in RPMI8226 myeloma cells – cell-based, resazurin fluorescence, basal, 24 h, PK04 Diversity Set, profiling panel (AID 1180); settings: higher = more signal;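 also: RPMI8826 multiple myeloma cell line at 5000 cells per well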
[10] = target: E3 ubiquitin-protein ligase XIAP (Homo sapiens) (UniProt P98170); test: small molecules binding XIAP protein – biophysical, small-molecule microarray, fluorescence 635 nm, primary screen (AID 1181); settings: higher = more signal;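 also: score merges 667 nm emission and signal to noise over triplicate slides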
[11] = test system: XIP peptide (Xip251-270) binding; test: XIP fragment 251-270 binding compounds – biochemical, small-molecule microarray, fluorescence 635/667 nm, 0.1 µg/mL protein, primary screen (AID 1182); settings: fluorescent protein binding, 635 nm, higher = more signal, called active from +8 up or from −8 down
XIP peptide (Xip251-270) = test: compounds binding XIP fragment 251-270 – biochemical, small-molecule microarray, fluorescence 635/667 nm, 0.5 µg/mL protein, primary screen (AID 1183); settings: fluorescence 635 nm, higher = more signal
[12] = blood-stage malaria parasite viability loss – strain 3D7, DAPI fluorescence, 100 nL, primary screen (AID 1184);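 also: parasites grown inside human red blood cells in medium with human serum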; settings: P. falciparum 3D7 growth, 3 d, higher = more signal
[13] = target: Homeobox protein Hox-A13 (Mus musculus) (UniProt Q62424); test: disruptors of Hoxa13 oligonucleotide interaction – biochemical, fluorescence polarization, labeled oligonucleotide, primary screen (AID 1185); settings: Hoxa13:DNA binding, 15 min, higher = more signal, called active from +8 up or from −8 down
[14] = blockers of DNA damage checkpoint Chk1 activation – imaging, HeLa, hydroxyurea, phospho-Chk1 antibody, percent positive cells, primary screen (AID 1186); settings: hydroxyurea-induced phospho-Chk1 immunofluorescence imaging, higher = more signal
[15] = blockers of DNA damage checkpoint Chk1 activation – imaging, HeLa, hydroxyurea, phospho-Chk1 nuclear intensity, primary screen (AID 1187); settings: hydroxyurea-induced phospho-Chk1 immunofluorescence imaging, higher = more signal

Chain of Homeobox protein Hox-A13 (Mus musculus) (Q62424 whole entry, looked up): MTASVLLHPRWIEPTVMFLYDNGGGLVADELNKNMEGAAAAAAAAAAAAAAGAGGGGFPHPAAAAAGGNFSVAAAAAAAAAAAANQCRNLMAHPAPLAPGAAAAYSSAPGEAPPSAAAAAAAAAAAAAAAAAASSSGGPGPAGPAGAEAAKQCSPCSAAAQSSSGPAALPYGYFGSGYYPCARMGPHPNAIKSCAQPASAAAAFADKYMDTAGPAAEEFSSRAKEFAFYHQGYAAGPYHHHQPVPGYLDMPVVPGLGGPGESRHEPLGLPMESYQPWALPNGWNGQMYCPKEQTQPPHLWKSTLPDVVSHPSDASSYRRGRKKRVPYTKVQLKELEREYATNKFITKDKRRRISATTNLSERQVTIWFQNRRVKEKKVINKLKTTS
Chain of E3 ubiquitin-protein ligase XIAP (Homo sapiens) (P98170 whole entry, looked up, the tested form may be a part): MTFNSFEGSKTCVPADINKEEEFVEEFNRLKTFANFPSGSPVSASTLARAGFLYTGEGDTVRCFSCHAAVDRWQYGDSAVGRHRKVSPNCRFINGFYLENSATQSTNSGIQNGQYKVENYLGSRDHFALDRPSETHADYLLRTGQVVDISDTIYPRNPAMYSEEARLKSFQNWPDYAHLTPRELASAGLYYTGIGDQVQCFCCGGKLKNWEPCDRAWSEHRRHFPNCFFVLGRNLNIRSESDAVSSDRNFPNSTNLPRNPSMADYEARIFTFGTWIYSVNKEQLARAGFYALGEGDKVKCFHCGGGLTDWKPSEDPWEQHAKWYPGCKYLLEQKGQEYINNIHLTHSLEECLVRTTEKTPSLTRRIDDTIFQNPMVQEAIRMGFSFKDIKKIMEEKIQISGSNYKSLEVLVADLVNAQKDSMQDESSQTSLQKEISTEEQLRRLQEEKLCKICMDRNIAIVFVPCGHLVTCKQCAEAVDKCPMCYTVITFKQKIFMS
Chain of Dihydroorotate dehydrogenase (quinone), mitochondrial (Plasmodium falciparum (isolate 3D7)) (Q08210 whole entry, looked up): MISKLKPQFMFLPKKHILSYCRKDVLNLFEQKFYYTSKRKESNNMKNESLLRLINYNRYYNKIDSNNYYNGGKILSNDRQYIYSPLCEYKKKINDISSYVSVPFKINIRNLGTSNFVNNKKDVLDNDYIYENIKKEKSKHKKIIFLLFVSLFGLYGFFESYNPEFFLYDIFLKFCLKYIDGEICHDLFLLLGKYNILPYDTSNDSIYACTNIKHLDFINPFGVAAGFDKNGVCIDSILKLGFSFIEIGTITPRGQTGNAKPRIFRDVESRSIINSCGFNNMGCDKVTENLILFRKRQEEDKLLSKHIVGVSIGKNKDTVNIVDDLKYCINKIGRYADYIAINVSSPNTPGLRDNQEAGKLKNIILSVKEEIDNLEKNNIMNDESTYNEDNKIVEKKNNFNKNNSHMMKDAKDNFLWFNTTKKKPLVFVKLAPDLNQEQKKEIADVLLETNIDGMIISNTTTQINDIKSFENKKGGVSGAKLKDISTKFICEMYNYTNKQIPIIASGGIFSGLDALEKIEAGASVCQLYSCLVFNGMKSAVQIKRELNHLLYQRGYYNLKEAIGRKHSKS

SMILES | z-score [1] | z-score [2] | z-score [3] | composite z-score [4] | z-score [5] | z-score [6] | z-score [7] | z-score [8] | z-score [9] | composite z-score [10] | composite z-score [11] | composite z-score (XIP peptide (Xip251-270)) | z-score [12] | z-score [13] | z-score [14] | z-score [15]
CC(=O)NCCCC[C@@H]1NC(=O)[C@@H]2C[C@H](C(=O)NCCCCCCNC(=O)CS)[C@H](c3ccc(O)cc3)N2C1=O | 0.107 | -0.688 (inactive) | -0.568 (inactive) | -0.344 (inactive) | -0.434 (inactive) | 0.208 (inactive) | -0.356 (inactive) | -0.214 (inactive) | -0.763 | -0.0773 | 0.757 (inactive) | 0.596 | 0.648 | -5.16 (inactive) | 0.34 (inactive) | 0.0918 (inactive)
CC(C)N1C(=O)[C@@]2(c3ccc([N+](=O)[O-])cc3)CC(=O)N(CC34CC5CC(CC(C5)C3)C4)[C@@H]2c2ccc(CO)cc21 | -0.0685 | 0.601 (inactive) | -1.02 (inactive) | -4.98 (inactive) | -0.0902 (inactive) | 0.156 (inactive) | 0.101 (inactive) | 0.0457 (inactive) | -0.629 | -0.0224 | -0.43 (inactive) | 0.52 | 0.115 | -0.734 (inactive) | 0.18 (inactive) | -0.0138 (inactive)
CC=CC(O)C1C=CC2C(=O)N(c3ccccc3)C(=O)C2N1Nc1ccc(C(C)C)cc1 (stereo not drawn) | -1.76 | 0.474 (inactive) | -0.785 (inactive) | 0.784 (inactive) | 0.518 (inactive) | 1.11 (inactive) | -0.457 (inactive) | -1.02 (inactive) | -0.863 | 0.384 | 0.213 (inactive) | 0.766 | -0.747 | -2.24 (inactive) | 0.55 (inactive) | 0.538 (inactive)
C=CCNC(=O)[C@@H]1[C@H]2C(=O)O[C@H](c3ccccc3)[C@H](c3ccccc3)N2[C@H](c2ccccc2OCCO)[C@@]12C(=O)Nc1ccc(C#CC3=CCCCC3)cc12 | -1.55 | 0.556 (inactive) | -2.61 (inactive) | 0.496 (inactive) | 1.55 (inactive) | 1.78 (inactive) | -0.125 (inactive) | -0.353 (inactive) | -5 | 0.0593 | 1.02 (inactive) | 0.691 | -2.17 | 1.71 (inactive) | 0.0372 (inactive) | 0.464 (inactive)
CCCC[C@@H]1C[C@H]1[C@@H](NC(=O)c1ccc(-c2ccccc2)cc1)c1ccc(-c2ccccc2)cc1 | 0.543 | -0.498 (inactive) | -0.271 (inactive) | -1.12 (inactive) | 0.315 (inactive) | 0.0066 (inactive) | -0.836 (inactive) | -1.19 (inactive) | -0.0454 | 0.359 | 0.0014 (inactive) | -0.532 | -1.05 | -1.24 (inactive) | 0.558 (inactive) | 0.394 (inactive)
CCCC[C@H]1OB(O)C[C@H]2C1=C(C)C[C@H]1C(=O)N(Cc3ccccc3)C(=O)[C@H]12 | 0.589 | -5.14 (inactive) | 0.355 (inactive) | -0.231 (inactive) | 0.0481 (inactive) | -0.621 (inactive) | 1.68 (inactive) | 0.452 (inactive) | 0.156 | -0.0627 | 0.0643 (inactive) | 0.911 | 0.508 | -7.36 (inactive) | -0.128 (inactive) | -0.379 (inactive)
O=C(O)[C@@]1(Cc2ccccc2)N=C(c2ccc(OCCCO)cc2)O[C@H]1c1ccccc1 | 0.712 | -1.12 (inactive) | 0.551 (inactive) | 1.22 (inactive) | -0.692 (inactive) | 0.291 (inactive) | 0.24 (inactive) | 1.34 (inactive) | 0.655 | -0.0095 | 0.213 (inactive) | 0.427 | 0.653 | -5.03 (inactive) | -0.294 (inactive) | -0.224 (inactive)
CC(C)c1ccc(NN2C(C(O)c3cccc(O)c3)C=CC3C(=O)N(c4ccccc4)C(=O)C32)cc1 (stereo not drawn) | -0.546 | -0.914 (inactive) | -0.501 (inactive) | 0.523 (inactive) | 0.186 (inactive) | 1.63 (inactive) | -0.0564 (inactive) | -0.063 (inactive) | -0.111 | 0.42 | 0.305 (inactive) | 0.668 | -0.0362 | -4.3 (inactive) | 0.999 (inactive) | 0.88 (inactive)
